PubChem BioAssay (Tox21)
Where “and” joins values, the source holds several entries; their conditions need not be identical. Equal entries are not always repeated. Results filed as inconclusive are left out. Where a call stands in place of a potency, no number is given. Where a structure was tested more than once in an assay, its records may differ in their call. Calls of active or inactive are those of the source. Unless noted, calls follow the shape of the dose curve; as a rule, active = well fitted curve in the direction sought with a large enough effect in the repeat runs; inconclusive = weak or mixed curves; inactive = no such curve, though single readings can be large; an effect the other way counts as inactive or inconclusive.

How the values were obtained:
[1] = qHTS assay for small molecule agonists of the p53 signaling pathway (AID 651631; calls by dose curve; also: nearly all actives have a fitted effect of over 15% in size; also: potency is read from the fitted curve at half-maximal effect)
Method in brief: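 HCT-116 cells carrying a stable p53 response element–beta-lactamase reporter were plated, rested 5 h at 37 °C, then exposed to compound in DMSO for 16 h at 37 °C; reporter activity was read as FRET substrate fluorescence after 2 h at room temperature.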

[2] = qHTS assay for small molecules that induce genotoxicity in human embryonic kidney cells expressing luciferase-tagged ATAD5 (AID 651632); also: nearly all actives have a fitted effect of over 15% in size
Method in brief: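 Luminescence read-out: after 16 hr compound exposure at 37C, ATAD5-luciferase HEK293T cells received Amplite, 30 min RT, then CCD imaging. A rise in signal marks genotoxic stress.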

[3] = qHTS assay for small molecule agonists of the p53 signaling pathway - cell viability (AID 651633; calls by dose curve; also: nearly all actives have a fitted effect of over 30% in size; also: potency is read from the fitted curve at half-maximal effect)
Method in brief: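 Viability counter-read: CellTiter-Glo luminescence (30 min, room temperature) in the same p53RE-bla plates. These plates had been exposed to compounds for 16 h at 37 C.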

[4] = qHTS assay for small molecules that induce genotoxicity in human embryonic kidney cells expressing luciferase-tagged ATAD5 - cell viability (AID 651634; calls by dose curve; also: nearly all actives have a fitted effect of over 25% in size)
Method in brief: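 HEK293T ATAD5-luc cells, 2,000/well; compound 15.5 hr, 37C/5% CO2; CellTiter-Fluor 30 min, 37C; fluorescence read.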

[5] = qHTS assay for small molecule disruptors of the mitochondrial membrane potential - cell viability (AID 720634; calls by dose curve;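 also: human HepG2 liver cancer cells; series mostly up to about 83 µM; nearly all actives have a fitted effect of over 20% in size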)
Method in brief: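 Luminescence from CellTiter-Glo (ATP content) gave viability in HepG2 cells, read in the same wells as the MMP dye assay after 1 hr compound exposure at 37 C.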

[6] = qHTS assay for small molecule disruptors of the mitochondrial membrane potential (AID 720635)
Method in brief: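 Mitochondrial membrane potential tracked with Mito-MPS dye, red aggregates (ex 540/em 590 nm) against green monomers (ex 490/em 535 nm). Compound treatment 1 hr at 37C, dye 30 min in HepG2.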

[7] = qHTS assay to test for compound auto fluorescence at 590 nm (red) in HepG2 cells (AID 720674)
Method in brief: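 We screened compounds on adherent HepG2 cells, incubating them for an hour at 37 C in 5% CO2 before reading emission at 590 nm under 540 nm excitation; values reflect equivalence to Rose Bengal sodium fluorescence.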

[8] = qHTS assay to test for compound auto fluorescence at 535 nm (green) in HepG2 cells (AID 720675)
[9] = qHTS assay to test for compound auto fluorescence at 460 nm (blue) in HEK293 cells (AID 720678)
Method in brief: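 After cell attachment (4-5 hr, 37C), compounds were pinned onto HEK293 monolayers in 10% dialyzed FBS medium. The blue channel (405/460 nm) was read following overnight culture. Equivalency was calculated against triamterene.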

[10] = qHTS assay to test for compound auto fluorescence at 590 nm (red) in HEK293 cells (AID 720679)
Method in brief: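 Plates of HEK293 cells (10% dialyzed FBS) are treated with 23 nL compound or DMSO vehicle after a 4-5 hr attachment period, incubated overnight at 37C, and read for red fluorescence at 540/590nm.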

[11] = qHTS assay to test for compound auto fluorescence at 535 nm (green) in HEK293 cells (AID 720680)
[12] = qHTS assay to test for compound auto fluorescence at 460 nm (blue) in HEK293 cell free culture (AID 720681)
Method in brief: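 Blue fluorescence (Ex 405/Em 460 nm, triamterene-equivalent) was read immediately after pin transfer of compound or DMSO into medium (DMEM, 10% FBS) without cells.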

[13] = qHTS assay to test for compound auto fluorescence at 535 nm (green) in HEK293 cell free culture (AID 720682)
Method in brief: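 Read-out: 485/535 nm fluorescence intensity, calibrated against fluorescein. Medium only (DMEM + 10% FBS, no cells); test compound or DMSO vehicle added by pintool before plate reading.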

[14] = qHTS assay to test for compound auto fluorescence at 590 nm (red) in HEK293 cell free culture (AID 720683)
Method in brief: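 Red-channel autofluorescence of compounds in culture medium (DMEM, 10% FBS), no cells, measured at 540/590 nm. Rose Bengal sodium is the reference fluorophore for equivalence.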

[15] = qHTS assay to test for compound auto fluorescence at 590 nm (red) in HepG2 cell free culture (AID 720684)
Method in brief: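 Cell-free; medium MEM + 10% FBS; compound or DMSO added by pintool; read Ex 540/Em 590 nm; Rose Bengal sodium as red reference fluorophore.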

[16] = qHTS assay to test for compound auto fluorescence at 460 nm (blue) in HepG2 cell free culture (AID 720685)
Method in brief: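 Cell-free plates of MEM plus 10% FBS received 23 nL compound or DMSO vehicle; blue-channel (405/460 nm) intensity scored against triamterene as reference fluorophore.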

[17] = qHTS assay to test for compound auto fluorescence at 535 nm (green) in HepG2 cell free culture (AID 720686)
[18] = qHTS assay to test for compound auto fluorescence at 460 nm (blue) in HepG2 cells (AID 720687)
Method in brief: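 Blue-channel autofluorescence (Ex/Em 405/460 nm, triamterene-equivalent) was measured after 1 hr compound exposure at 37 C, 5% CO2. Cells were HepG2, plated overnight at 37 C in MEM plus 10% FBS.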

[19] = biological target: Glucocorticoid receptor (Homo sapiens) (UniProt P04150); assay: qHTS assay to identify small molecule agonists of the glucocorticoid receptor (GR) signaling pathway (AID 720691; active = well fitted activation curve with a large enough effect in the signal ratio in the repeat runs, not every such curve was filed as active; the % refers to the signal ratio)
Chain of Glucocorticoid receptor (Homo sapiens) (P04150 whole entry, looked up): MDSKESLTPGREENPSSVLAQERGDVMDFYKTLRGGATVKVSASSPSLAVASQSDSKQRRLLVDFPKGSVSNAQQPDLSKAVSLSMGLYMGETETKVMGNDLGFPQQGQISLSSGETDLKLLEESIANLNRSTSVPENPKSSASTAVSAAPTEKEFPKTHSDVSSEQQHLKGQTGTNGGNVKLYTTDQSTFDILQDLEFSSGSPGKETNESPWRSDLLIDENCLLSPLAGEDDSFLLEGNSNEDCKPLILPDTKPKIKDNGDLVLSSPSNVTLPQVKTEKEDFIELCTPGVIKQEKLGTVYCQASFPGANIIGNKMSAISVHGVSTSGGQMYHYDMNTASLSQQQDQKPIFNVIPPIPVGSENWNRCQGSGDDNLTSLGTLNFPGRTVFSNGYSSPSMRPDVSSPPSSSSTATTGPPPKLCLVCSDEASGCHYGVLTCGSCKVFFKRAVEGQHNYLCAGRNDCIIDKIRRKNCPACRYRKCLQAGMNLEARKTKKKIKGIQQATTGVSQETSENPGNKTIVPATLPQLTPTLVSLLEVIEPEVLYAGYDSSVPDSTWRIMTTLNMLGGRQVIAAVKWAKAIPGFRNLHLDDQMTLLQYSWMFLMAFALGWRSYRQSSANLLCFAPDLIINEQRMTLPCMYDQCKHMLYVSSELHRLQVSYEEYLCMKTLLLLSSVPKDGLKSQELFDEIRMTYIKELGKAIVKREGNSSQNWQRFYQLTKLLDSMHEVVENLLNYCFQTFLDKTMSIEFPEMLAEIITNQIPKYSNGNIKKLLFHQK
Method in brief: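 HeLa GR-bla reporter line; cells pre-incubated 4 h, compound in DMSO 18 h at 37 C; LiveBLAzer B/G FRET substrate 2 h RT; fluorescence intensity read-out.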

[20] = biological target: Glucocorticoid receptor (Homo sapiens) (UniProt P04150); assay: qHTS assay to identify small molecule antagonists of the glucocorticoid receptor (GR) signaling pathway (AID 720692; active = well fitted inhibition curve with a large enough effect in the signal ratio in the repeat runs, not every such curve was filed as active; the % refers to the signal ratio)
Method in brief: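 Read-out: beta-lactamase FRET substrate fluorescence, 2 h at room temperature, in HeLa cells stably carrying a GRE-driven bla reporter. Compounds were co-incubated with 5 nM dexamethasone agonist (final) for 18 h at 37 C.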

| SMILES | Potency [1] | Potency [2] | Potency [3] | Potency [4] | Potency [5] | Potency [6] | Potency [7] | Potency [8] | Potency [9] | Potency [10] | Potency [11] | Potency [12] | Potency [13] | Potency [14] | Potency [15] | Potency [16] | Potency [17] | Potency [18] | Potency [19] | Potency [20] |
| --- | --- | --- | --- | --- | --- | --- | --- | --- | --- | --- | --- | --- | --- | --- | --- | --- | --- | --- | --- | --- |
| CCCCC/C=C\C/C=C\CCCCCCCC(=O)O | inactive and 68.6 µM (active) | inactive | inactive and 54.5 µM (active) | inactive | inactive | inactive | inactive | inactive | inactive | inactive | inactive | inactive | inactive | inactive | inactive | inactive | inactive | inactive | – | – |
| CCc1ccc(Br)cc1 | inactive | inactive | inactive | inactive | inactive | inactive | inactive | inactive | inactive | inactive | inactive | inactive | inactive | – | inactive | inactive | inactive | – | inactive | inactive |
| CCCCCCCC/C=C\CCCCCCCCN | inactive | inactive | inactive | inactive | inactive | inactive | inactive | inactive | – | inactive | inactive | inactive | inactive | inactive | inactive | inactive | inactive | inactive | – | – |
| Cc1ccc(C(=O)O)cc1 | inactive | inactive | inactive | inactive | inactive | inactive | inactive | inactive | inactive | inactive | inactive | inactive | inactive | inactive | inactive | inactive | inactive | inactive | – | – |
| CCOC(=O)Cn1cccc1-c1nc(-c2ccc(OC)cc2)c(-c2ccc(OC)cc2)s1 | 29.8 µM (active) | inactive | inactive | inactive | inactive | inactive | inactive | inactive | inactive | inactive | inactive | inactive | inactive | inactive | inactive | inactive | inactive | inactive | inactive | – |
| O=C(O)c1cc(=O)c2ccccc2o1 | inactive | inactive | inactive | inactive | inactive | inactive | inactive | inactive | inactive | inactive | inactive | inactive | inactive | – | inactive | inactive | inactive | inactive | inactive | inactive |
| c1ccsc1 | inactive | inactive | inactive | inactive | inactive | inactive | – | inactive | inactive | inactive | inactive | inactive | inactive | inactive | inactive | inactive | inactive | inactive | – | – |
